# Laboratory results published in PubChem BioAssay.
# Unmarked numbers belong to inactive results. Activity calls are given as the source filed them. Rule as the data show it: active = inhibition above about 33%; inactive = the rest.
# Experiment: compounds suppressing VP16-driven luciferase signal – cell-based, luminescence, high throughput, counter-screen for LRH-1 inverse agonist project (AID 651615)
# Conditions: Gal4-VP16 luciferase reporter cells, at 3.6 µM, active compounds read high
row,SMILES,inhibition
1,COc1ccc(NC(=O)CSc2nnc(-c3ccccn3)n2N)cc1Cl,2.01%
2,CS(=O)(=O)N1Cc2cc(C(=O)NCC3CC3)nc(-c3cccc(-c4cccnc4)c3)c2[C@@H]1CCO,-12.3%
3,COc1ccc(NC(=O)CSC2=NCCN2)cc1,-3.5%
4,c1ccc2c(c1)CC1(CCCC1)n1nnnc1-2,-5.69%
5,CCOc1ccc(CCNC(=O)COC(=O)c2cc([N+](=O)[O-])ccc2N2CCOCC2)cc1OCC,-11.1%
6,O=C(c1ccc(Oc2ccc(Cl)cc2)c([N+](=O)[O-])c1)N1CCCC1,-0.01%
7,CN(C)c1cc[n+](Cc2c(Cl)cccc2Cl)cc1,45.7% (active)
8,COc1cc(OC)cc(-c2oc3cccnc3c2C#CCCO)c1,-0.7%
9,COc1ccc(OC)c(-n2c(-c3ccc(S(C)(=O)=O)cc3)cc(C=O)c2C)c1,-41.9%
10,COc1ccc(CN(C)C(=O)CCl)cc1,-5.19%
11,COc1cc2c(cc1OC)CN(C(=O)Cn1ccccc1=O)CC2,6.2%
12,O=C(NCc1cccnc1)c1cccn2c(=O)c3sccc3nc12,1.7%
13,COc1ccc(-n2c(/C=C(\C)O)nc(=O)c3c(C)cc(C)nc32)cc1,16.7%
14,CC[n+]1ccc(/C=C/c2ccc(N(C)C)cc2)c2ccccc21,91.1% (active)
15,CC(=O)Nc1ccc(NC(=O)CSc2ccc(-c3ccc(-n4ccnc4)cc3)nn2)cc1,-5.42%
16,O=C(CSc1nnc(Cc2cccs2)n1Cc1ccco1)Nc1ccc(Cl)cc1Cl,19.1%
17,Clc1ccc(COc2cccc(CNCc3ccncc3)c2)cc1,26%
18,COc1ccc(CCNC(=O)COC(=O)C2CC2C)cc1 (stereo not given),2.63%
19,COc1ccc(Br)cc1/C=C/C(=O)c1ccc(NC(C)=O)cc1,85.4% (active)
20,CCCc1nc(SCC(=O)c2ccc(F)cc2)c2ccccc2n1,-0.25%

row,SMILES,inhibition
1,COc1ccccc1-c1nnc2sc(-c3ccc(N(C)C)cc3)nn12,31.2% (active)
2,COc1ccc(CCNC(=O)CSc2nc3[nH]ncc3c(=O)n2-c2ccccc2Br)cc1OC,-2.5%
3,Oc1ccccc1-c1nc(NCC2CCCO2)c2ccccc2n1 (stereo not given),-8%
4,CS/C(=C\[N+](=O)[O-])Nc1ccc(OC(F)(F)F)cc1,9.63%
5,O=C(Nc1c(F)cccc1F)c1cnc(N2CCN(c3ccccn3)CC2)c2ccccc12,17.4%
6,CCCc1nnc(SCC(=O)Nc2ccc(OC)cc2)o1,-8.5%
7,CCCc1nc2cc(C)c(Br)c(C)n2c1Cc1ccc(OC)cc1C,5.35%
8,CCCc1cc(=O)oc2c(C)c(OCC(=O)NC3CC(C)(C)NC(C)(C)C3)ccc12,9.82%
9,CN1CC(=O)N(CC(=O)Nc2ccc(N3CCOCC3)cc2)C1=O,-10.9%
10,CS(=O)(=O)N1CCCC(c2nc(-c3ccc(S(=O)(=O)NCc4ccccc4)cc3)no2)C1 (stereo not given),37.8% (active)
11,CCN1CCN(c2ccc(S(=O)(=O)N3CCCCC3)cc2NC(=O)/C=C/c2ccc([N+](=O)[O-])cc2)CC1,3.5%
12,COc1ccc(-c2nnnn2-c2ccccc2OC)cc1,0.37%
13,COc1cc2oc(-c3ccc(O)cc3)cc(=O)c2c(O)c1OC,-45.5%
14,Cc1cc(OCC(=O)Nc2nccs2)c2c(C)c(C)c(=O)oc2c1,-127%
15,O=C(Cc1ccc(S(=O)(=O)N2CCCC2)s1)Nc1cccc([N+](=O)[O-])c1,1.81%
16,NC(=O)COc1ccc2c3c(c(=O)oc2c1)CCCCC3,0.54%
17,CCOc1ccc(NC(=O)CSc2nc3[nH]ncc3c(=O)[nH]2)cc1,-6.78%
18,O=C1C(Cl)=C(N2CCOCC2)C(=O)N1c1ccc(Br)cc1,4.3%
19,COc1cc(/C=N/NC(N)=S)ccc1OCC(=O)Nc1ccc(C)cc1,-1.66%
20,O=C(COC(=O)Cn1[nH]c(=O)c2ccccc2c1=O)NNC(=O)c1ccc(Br)cc1,-7.59%
